PubChem BioAssay (NCATS)
Records with an inconclusive call do not appear. Active and inactive are the calls of the source. The call rests on the fitted dose curve. Numbered stars: 1 amine (or outer) side, 2 acyl side, 3 side chain; on linkers, the order of the positions; unused ones are H or OH. Bridge positions count the residues as written; N and C are the ends. Square brackets hold non-standard residues; d marks the D form. Peptide text beside a SMILES is read from it. * marks the point of attachment. X6 = NC1=N[C@@H](O)C[C@H]([C@H](N[*:1])C(=O)[*:2])N1; ΔAla(Z-3-ureido) = NC(=O)N/C=C(\N)C(=O)O; Octanoyl(6-Me) = CCC(C)CCCCC(=O)*; β3hOrn = NCCC[C@H](N)CC(=O)*; Dab = NCC[CH](N)C(=O)O; Dap = NC[C@H](N)C(=O)O

Experiment: Primary qHTS for Vero E6 cytotoxicity: counterscreen for inhibitors of SARS-S pseudo-typed particle cell entry (AID 1479150)
Details: cell viability; series mostly up to 57.1 µM; activity change, negative = cytotoxicity: at the top concentration

Compound | outcome
COC(=O)CCC(=O)CN | inactive
CCCCCCCCCCCC(=O)OCN1C(=O)CCc2ccc(OCCCCN3CCN(c4cccc(Cl)c4Cl)CC3)cc21 | inactive [at 15.3 µM]
CC(O)C(CO)NC(=O)C1CSSCC(NC(=O)C(N)Cc2ccccc2)C(=O)NC(Cc2ccccc2)C(=O)NC(Cc2c[nH]c3ccccc23)C(=O)NC(CCCCN)C(=O)NC(C(C)O)C(=O)N1 (stereo not drawn) | inactive [at 26.4 µM]

Experiment: Cytotoxicity counterscreen for inhibitors of SARS-CoV-2 cell entry (AID 1645845); further: nearly all actives have a fitted effect of over 50% in size; on activity change, negative = cytotoxicity: on the % scale 0 is the no-effect control and ±100 the full control effect
Details: cell viability (SARS-CoV-2 entry assay cells); series mostly up to 57.1 µM; activity change, negative = cytotoxicity: at the top concentration
Method in brief: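 After a 15 min room-temperature ATPLite 1step step, luminescence reflected ATP remaining in HEK293-ACE2 cells exposed to compound for 1 h plus 48 h at 37 C, with percent activity set by cell and no-cell controls.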

Compound | outcome | Potency | activity change, negative = cytotoxicity
CNC[C@@H]1CC[C@@H](N)[C@@H](O[C@H]2[C@H](O)[C@@H](O[C@H]3OC[C@](C)(O)[C@H](NC)[C@H]3O)[C@H](N)C[C@@H]2N)O1 | inactive | – | –
CO[C@H]1C[C@@H]2CC[C@@H](C)[C@@](O)(O2)C(=O)C(=O)N2CCCC[C@H]2C(=O)O[C@H]([C@H](C)C[C@@H]2CC[C@@H](OC(=O)C(C)(CO)CO)[C@H](OC)C2)CC(=O)[C@H](C)/C=C(\C)[C@@H](O)[C@@H](OC)C(=O)[C@H](C)C[C@H](C)/C=C/C=C/C=C/1C | – | inactive | –
CC(=O)OC1CCC2(C)C(=CCC3C2CCC2(C)C(c4cccnc4)=CCC32)C1 (stereo not drawn) | inactive | – | –
CC(C)(C)NCC(O)COc1ccccc1C#N (stereo not drawn) | inactive | – | –
CCOc1ccc(Cc2cc([C@@H]3O[C@H](CO)[C@@H](O)[C@H](O)[C@H]3O)ccc2Cl)cc1 | – | inactive | –
CO/N=C(\C(=O)N[C@@H]1C(=O)N2C(C(=O)O)=C(CSc3cnns3)CS[C@H]12)c1csc(N)n1 | – | – | -8.04% (inactive)
O=P(O)(O)OP(=O)(O)O | inactive | – | –
CC1(C)S[C@@H]2[C@@H](N3C(=O)[C@@H](c4ccccc4)NC3(C)C)C(=O)N2[C@H]1C(=O)O | inactive | – | –
CNCC(O)c1ccc(OC(=O)C(C)(C)C)c(OC(=O)C(C)(C)C)c1 (stereo not drawn) | – | – | -8.07% (inactive)
CCCCC(=O)O | inactive | – | –
NCCC[C@H](N)CC(=O)N[C@H]1CNC(=O)[C@H]([C@H]2C[C@H](O)N=C(N)N2)NC(=O)/C(=C/NC(N)=O)NC(=O)[C@H](CO)NC(=O)[C@H](CO)NC1=O (β3hOrn-[Dap]SS[ΔAla(Z-3-ureido)][X6]; lactam 1-C) | inactive | – | –
CS(=O)(=O)n1cc2c(n1)CN([C@H]1CO[C@H](c3cc(F)ccc3F)[C@@H](N)C1)C2 | inactive | – | –
CO/N=C(\C(=O)N[C@@H]1C(=O)N2C(C(=O)O)=C(Cn3ccc(=N)n3CCO)CS[C@H]12)c1csc(N)n1 | – | – | 4.04% (inactive)
CN[C@H]1C(=O)N[C@@H]2Cc3ccc(cc3)Oc3cc4cc(c3O[C@@H]3O[C@H](C(=O)O)[C@@H](O)[C@H](O)[C@H]3NC(=O)CCCCCCCCC(C)C)Oc3ccc(cc3Cl)[C@@H](O)[C@@H]3NC(=O)[C@H](NC(=O)[C@@H]4NC(=O)[C@@H](NC2=O)c2cc(cc(O)c2Cl)Oc2cc1ccc2O)c1ccc(O)c(c1)-c1c(O[C@H]2O[C@H](CO)[C@@H](O)[C@H](O)[C@@H]2O)cc(O)cc1[C@@H](C(=O)NCCCN(C)C)NC3=O | – | – | -3.72% [at 27.1 µM] (inactive)
CNC(=O)OCc1cccc(COC(=O)NC)n1 | – | – | -7.85% (inactive)
CSCCNc1nc(SCCC(F)(F)F)nc2c1ncn2[C@@H]1O[C@H](COP(=O)(O)OP(=O)(O)C(Cl)(Cl)P(=O)(O)O)[C@@H](O)[C@H]1O | – | – | 4.15% (inactive)
COC(=S)NCCn1c([N+](=O)[O-])cnc1C | – | – | 2.04% (inactive)
O=C(O[C@H]1C[N+]2(CCCOc3ccccc3)CCC1CC2)C(O)(c1cccs1)c1cccs1 | inactive | – | –
O=C1C(c2[nH]c3ccc(S(=O)(=O)O)cc3c2O)=Nc2ccc(S(=O)(=O)O)cc21 | inactive | – | –
CO[C@H]1/C=C\O[C@@]2(C)Oc3c(C)c(O)c4c(O)c(c5c(nc6cc(C)ccn65)c4c3C2=O)NC(=O)/C(C)=C\C=C/[C@H](C)[C@H](O)[C@@H](C)[C@@H](O)[C@@H](C)[C@H](OC(C)=O)[C@@H]1C | inactive | – | –

Compound | outcome | Potency | activity change, negative = cytotoxicity
CN(C)/C(N)=N/C(=N)N | inactive [setting not given] | – | –
C[C@@H]1C[C@H]2[C@@H]3CCC4=CC(=O)C=C[C@]4(C)[C@@]3(F)[C@@H](O)C[C@]2(C)[C@@]1(O)C(=O)COP(=O)(O)O | inactive [at 11.3 µM] | – | –
CCCC(=O)O[C@]1(C(=O)COC(=O)CC)[C@@H](C)C[C@H]2[C@@H]3CCC4=CC(=O)C=C[C@]4(C)[C@@]3(F)[C@@H](O)C[C@@]21C | inactive | – | –
CC(CCc1ccc(O)cc1)NCC(O)c1ccc(O)cc1 (stereo not drawn) | – | – | 0.712% (inactive)
OC[C@H]1OC(O)C[C@@H](O)[C@@H]1O (stereo partly drawn) | – | – | 3.89% (inactive)
CC1(C)S[C@@H]2[C@H](NC(=O)C(C(=O)Oc3ccc4c(c3)CCC4)c3ccccc3)C(=O)N2[C@H]1C(=O)O (stereo partly drawn) | – | – | -16.7% (inactive)
C[C@H](CCC(=O)O)[C@H]1CC[C@H]2[C@@H]3[C@H](O)C[C@@H]4C[C@H](O)CC[C@]4(C)[C@H]3C[C@H](O)[C@]12C | inactive | – | –
NC[C@@H]1O[C@H](O[C@H]2[C@@H](O)[C@H](O[C@@H]3[C@@H](O)[C@H](N)C[C@H](N)[C@H]3O[C@H]3O[C@H](CO)[C@@H](O)[C@H](O)[C@H]3N)O[C@@H]2CO)[C@H](N)[C@@H](O)[C@@H]1O | – | – | -2.38% [at 0.702 µM] (inactive)
O=C(Cc1cccs1)NC1C(=O)N2C(C(=O)[O-])=C(C[n+]3ccccc3)CSC12 (stereo not drawn) | – | – | -1.17% (inactive)
COC(=O)N[C@H](C(=O)N1CCC[C@H]1C(=O)Nc1ccc([C@@H]2CC[C@@H](c3ccc(NC(=O)[C@@H]4CCCN4C(=O)[C@@H](NC(=O)OC)C(C)C)cc3)N2c2ccc(C(C)(C)C)cc2)cc1)C(C)C | – | – | 0.309% (inactive)
CC(C)(C)C(=O)OCC(=O)[C@H]1CC[C@H]2[C@@H]3CCC4=CC(=O)CC[C@]4(C)[C@H]3CC[C@]12C | – | – | 2.26% (inactive)
NC(=O)OCC(O)COc1ccc(Cl)cc1 (stereo not drawn) | inactive | – | –
CC(C=CC1=C(C)CCCC1(C)C)=CC=CC(C)=CC(=O)Oc1c(C)c(C)c2c(c1C)CC[C@@](C)(CCC[C@H](C)CCC[C@H](C)CCCC(C)C)O2 | – | – | -2.74% [at 5.25 µM] (inactive)
CCC(C)CCCCC(=O)NC(CCN)C(=O)NC(C(=O)NC(CCN)C(=O)NC1CCNC(=O)C(C(C)O)NC(=O)C(CCN)NC(=O)C(CCN)NC(=O)C(CC(C)C)NC(=O)C(Cc2ccccc2)NC(=O)C(CCN)NC1=O)C(C)O (stereo not drawn) ({Octanoyl(6-Me)}-[Dab]T[Dab][Dab][Dab]FL[Dab][Dab]T; lactam 4-C; configuration not given here) | inactive [at 27.1 µM] | – | –
O=C[C@H](O)[C@@H](O)[C@H](O)[C@H](O)CO | inactive | – | –
CCCCCCCCCCCCCCCCOc1nc2ccc(C)cc2c(=O)o1 | inactive | – | –
CCCC(=O)O[C@]1(C(=O)COC(C)=O)CC[C@H]2C3C[C@H](F)C4=CC(=O)C=C[C@]4(C)[C@@]3(F)[C@@H](O)C[C@@]21C (stereo partly drawn) | inactive | – | –
COC(=O)CCC(=O)CN | inactive | – | –
CCCCCCCCCCCC(=O)OCN1C(=O)CCc2ccc(OCCCCN3CCN(c4cccc(Cl)c4Cl)CC3)cc21 | inactive [at 19 µM] | – | –
CC(O)C(CO)NC(=O)C1CSSCC(NC(=O)C(N)Cc2ccccc2)C(=O)NC(Cc2ccccc2)C(=O)NC(Cc2c[nH]c3ccccc23)C(=O)NC(CCCCN)C(=O)NC(C(C)O)C(=O)N1 (stereo not drawn) | – | – | 0.662% [at 27.1 µM] (inactive)
